# Compounds with a hit are over-represented: about 3.3% of the library has one in this group of screens.
# Casp6 inh: blocks human caspase-6 cleavage activity. purified caspase-6, Z-VEID-R110 cleavage fluorescence. inhibition, % at 12.5 µM. actives 0.53% (n = 350,000). AID 686996;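 active = mean inhibition across replicates at least about 35%, with every replicate also reaching that limit, limit read from the data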;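 also: 0% = median of neutral control wells and 100% = no fluorescence left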
# Target sequence (P55212 24-179 limits assumed): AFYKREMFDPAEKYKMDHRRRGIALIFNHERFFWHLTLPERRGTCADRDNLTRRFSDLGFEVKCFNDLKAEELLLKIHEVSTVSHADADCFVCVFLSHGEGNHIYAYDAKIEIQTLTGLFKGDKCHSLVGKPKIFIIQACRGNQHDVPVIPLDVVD
# Target sequence (P55212 194-293 limits assumed): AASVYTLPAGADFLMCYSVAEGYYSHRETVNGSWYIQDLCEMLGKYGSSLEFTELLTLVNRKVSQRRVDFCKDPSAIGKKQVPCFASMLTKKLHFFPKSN
# SIRT5 inh: blocks human SIRT5 desuccinylation of peptide; Q9NXA8; inhibition, % at 15 µM; actives 1.1% (n = 330,000); Purified SirT5, succinyl-peptide AMC, trypsin-coupled fluorescence; in the data active = inhibition above about 15%
# INS-1E GSIS act: primary screen for activators of insulin secretion dependent on glucose, INS-1E cells, GLuc reporter luminescence; INS-1E GLuc reporter insulin secretion, 2-3 h; activation, % at 16.6 µM; actives 0.61% (n = 370,000);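 active = lowest replicate activation of at least 40%, so every replicate reaches that level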;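 also: 0% = median of neutral control wells and 100% = median of IBMX positive control wells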
# FGF22 binding: shifts melting point of recombinant human FGF22; recombinant FGF22 thermal shift, SYPRO orange fluorescence; percent of sucrose octasulfate shift, DMSO zero; activity (Tm shift, normalised), % at 9.99 µM; actives 1.5% (n = 340,000);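 active = mean Tm shift, scaled 0 neutral to 100 positive control, at about 1.3% or above, every replicate too, limit read from the data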
# Target sequence (Q9HCT0 whole entry, looked up): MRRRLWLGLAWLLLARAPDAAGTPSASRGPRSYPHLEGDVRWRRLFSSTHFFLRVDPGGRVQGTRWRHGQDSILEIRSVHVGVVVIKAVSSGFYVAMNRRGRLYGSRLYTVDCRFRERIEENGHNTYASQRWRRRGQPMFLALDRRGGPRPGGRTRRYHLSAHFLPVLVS
# ERAP1 HTS inh: blocks human ERAP1 aminopeptidase activity; actives 0.15% (n = 340,000); inhibition, % at 10.7 µM; AID 652197; recombinant ERAP1, Leu-AMC fluorescence, 60 min; Q9NZ08;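 active = mean replicate inhibition of at least 30%, or all replicates individually reaching that 30% level; inactive = mean below 30% and not every replicate reaching it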;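 also: 0% = neutral control wells and 100% = L-leucinethiol positive control wells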
# An asterisk follows results filed as active; x = no result shown; ! = not confirmed by another sample.
SMILES,Casp6 inh,SIRT5 inh,INS-1E GSIS act,FGF22 binding,ERAP1 HTS inh
COc1cc(OC)cc(C(=O)NCC(=O)OCC(=O)/C=C2/N(C)c3ccccc3C2(C)C)c1,11,27*,1,43,6
Cc1cc(C(=O)CSc2nn3c(=O)c(C(C)(C)C)nnc3s2)c(C)n1C1CC1,4,0,-10,1.7*,4
C[C@H]1CN([C@@H](C)CO)C(=O)c2cccc(NC(=O)C3CCOCC3)c2O[C@H]1CN(C)Cc1ccccc1,6,0,15,0,2
C[C@@H]1CCCCO[C@@H](CN(C)C(=O)Nc2cccc3ccccc23)[C@H](C)CN([C@@H](C)CO)C(=O)c2cc(NS(C)(=O)=O)ccc2O1,7,3,-3,-1,-3
CC[C@H](C)[C@H](NC(N)=O)C(=O)NCCc1ccc(OC)c(OC)c1,-2,0,x,43*,-1
CN1/C(=C/C(=O)COC(=O)CN2C(=O)C3CC=CCC3C2=O)C(C)(C)c2ccccc21 (centres undefined),2,0,-22,0,-2
Cc1ccc(C(C)C)c(OCCCCN2CCNCC2)c1,-4,18*,-5,0,-2
C[C@@H]1CN([C@@H](C)CO)C(=O)c2cc(NC(=O)CCN3CCOCC3)ccc2O[C@H]1CN(C)CC1CCCCC1,0,-1,1,-1,-6
C[C@@H]1CN([C@H](C)CO)S(=O)(=O)c2ccc(C#CC3CCCC3)cc2O[C@H]1CN(C)C(=O)Cc1ccccc1,5,17*!,-5,0,-3
Cc1cc(Nc2ccc(Cl)cc2)nc(NCc2ccccc2)n1,x,x,300*,x,x
C[C@H]1CN([C@@H](C)CO)C(=O)c2cc(-c3ccccc3F)cnc2O[C@H]1CN(C)C,-2,3,8,0,-5
CNC[C@@H]1Oc2ccc(NC(=O)NC3CCCCC3)cc2C(=O)N([C@@H](C)CO)C[C@@H]1C,3,-1,-6,0,-3
Cc1noc(C)c1NC(=O)N(C)C[C@H]1Oc2ncc(C#CC3CCCC3)cc2C(=O)N([C@@H](C)CO)C[C@@H]1C,-3,3,-7,0,0
CNc1ccccc1NC(=O)CCn1c(=S)oc2ccccc21,-1,-1,49,0,1
CC1C2CCC(C2)C1OC(=O)c1ccccc1C(=O)O (centres undefined),2,x,x,44*,-2
C[C@H](CO)N1C[C@H](C)[C@@H](CN(C)S(=O)(=O)c2cccs2)Oc2c(NC(=O)Nc3ccc(F)cc3)cccc2C1=O,0,-4,7,-1,-3
C[C@H](CO)N1C[C@H](C)[C@H](CN(C)C(=O)Cc2ccccc2)Oc2ncc(C3=CCCCC3)cc2C1=O,1,21*,-12,0,1
C[C@@H]1CN([C@H](C)CO)C(=O)Cc2cc(NS(=O)(=O)c3ccc(F)cc3)ccc2O[C@H]1CN(C)C(=O)Nc1cccc2ccccc12,-2,-19,-5,0,-4
COCCNC(=O)C(c1ccc(C)o1)N(CCOC)C(=O)Cn1nnc2ccccc21 (centres undefined),-6,-5,11,44*,-1
COc1ccc(NC(=O)C2(C)Cc3c(-c4ccc5c(c4)OCO5)ccnc3O2)cn1 (centres undefined),0,x,x,44*,-3
COc1ccccc1CNC(=O)C[C@@H]1C[C@@H]2c3cc(NC(=O)C4CCC4)ccc3O[C@@H]2[C@H](CO)O1,1,3,-3,0,2
C[C@@H]1CN([C@@H](C)CO)C(=O)c2cc(N(C)C)ccc2O[C@@H](C)CCCCO[C@@H]1CN(C)C(=O)Nc1ccccc1,4,16*,18,-1,3
CCC1=NN(C(=O)c2ccc(Cl)cc2)C(O)(c2ccc(C)cc2)C1 (centres undefined),48*,3,x,0,2
COc1ccc(NC(=O)Nc2ccc3c(c2)CC(=O)N([C@@H](C)CO)C[C@H](C)[C@@H](CN(C)Cc2ccc(Oc4ccccc4)cc2)O3)cc1,0,23*,-5,0,-1
O=C1CCN(CCCN2CCC(=O)NC2=S)C(=S)N1,3,x,x,44*,4
SMILES,Casp6 inh,SIRT5 inh,INS-1E GSIS act,FGF22 binding,ERAP1 HTS inh
Cc1ccccc1-c1ccc([C@H]2[C@H](CO)N3CCCCN(S(=O)(=O)c4ccc(F)cc4)C[C@@H]23)cc1,x,21*,-13,0,x
CC1=NOC(=O)/C1=C\c1ccc(-c2ccc(Br)cc2C(=O)O)o1,20,14,-4,1,38*
CCCN(C)C[C@H]1OCCCC[C@H](C)Oc2ccc(NS(=O)(=O)c3ccc(OC)cc3)cc2C(=O)N([C@H](C)CO)C[C@H]1C,-2,0,6,0,1
Cc1nn(C(=O)c2cccc([N+](=O)[O-])c2)c(C)c1Cl,-3,1,63*,0,1
O=C(NC1CCS(=O)(=O)C1)c1cccc(S(=O)(=O)N2CCCCC2)c1 (centres undefined),x,x,14,x,x
NC(N)=Nc1nc(C2COc3ccccc3O2)cs1 (centres undefined),6,-3,5,0,-1
CCCCCOc1ccc(C(=O)CCN2CCOCC2)cc1,1,-4,-50,0,-1
C[C@H]1CN([C@@H](C)CO)S(=O)(=O)c2ccc(C3=CCCCC3)cc2O[C@H]1CN(C)Cc1ccncc1,0,5,3,0,0
COc1ccc(S(=O)(=O)N(C)C[C@H]2Oc3ccc(NC(=O)Nc4ccc(C(F)(F)F)cc4)cc3C(=O)N([C@@H](C)CO)C[C@@H]2C)cc1,x,x,-11,x,x
COc1ccc(S(=O)(=O)N(C)C[C@@H]2OCCCC[C@H](C)Oc3ccc(NS(=O)(=O)c4ccc(F)cc4)cc3C(=O)N([C@H](C)CO)C[C@H]2C)cc1,3,19*,14,0,-1
CCc1nnc(NC(=O)CN2C(=O)NC3(CCCC3)C2=O)s1,1,-16,7,0,39*
CC(=O)Nc1ccc(NC2=Nc3ccccc3N3C2=Nc2c(c(C)nn2-c2ccccc2)C3c2ccccc2)cc1 (centres undefined),0,-8,-6,x,3
CCCCNc1c(C(=O)OCC)c(=O)[nH]c2ccccc12,x,x,-4,x,x
CN(C)C(=O)c1cc(C(=O)c2ccc(F)cc2F)c[nH]1,-2,-3,7,0,3
Cn1c(SCC(=O)O)nnc1-c1ccc(NC(=O)c2ccc(Cl)c(Cl)c2)cc1,1,16*,-13,0,-7
Cc1ccc(CSCC(=O)Nc2ccccc2F)cc1,-1,-4,1,43*,2
COc1ccc(Cl)cc1NC(=O)CN(C)CC(=O)Nc1cc(OC)c(OC)c(OC)c1,-1,15*,-17,0,1
O=C(O)c1cc(N2N=C(C(F)(F)F)/C(=C/C=C/c3ccco3)C2=O)ccc1Cl,95*,63*,-15,x,33*
CCc1ccc(OCC(=O)NC(=S)Nc2ccc(F)cc2)c(Br)c1,x,x,59*,x,x
C[C@@H]1CN([C@H](C)CO)C(=O)Cc2cc(NS(=O)(=O)c3cn(C)cn3)ccc2O[C@@H]1CN(C)C(=O)Nc1ccc(C(F)(F)F)cc1,-2,2,19,0,5
CCCC#Cc1ccc2c(c1)O[C@H](CN(C)S(=O)(=O)c1cccc(F)c1)[C@@H](C)CN([C@@H](C)CO)S2(=O)=O,-1,-1,-12,-1,-4
N#C/C(=C(/O)COc1ccccc1)c1nc2ccccc2s1,-2,-2,13,0,4
O=C(Nc1nc(-c2ccco2)c(-c2ccco2)s1)c1c(F)cccc1Cl,75*,-3,0,0,-1

# Screens from PubChem.
